# From PubChem BioAssay
# AmpC inh detg: qHTS Inhibitors of AmpC Beta-Lactamase (assay with detergent); P00811; AmpC hydrolysis of nitrocefin, absorbance 480 nm, 0.01% Triton; Potency, µM (doses to about 114 µM), hits mostly inhibitors; 370,000 tested, 0.041% active; AID 485294, 2010; also: nearly all actives have a fitted effect of over 25% in size
# Target sequence (P00811 whole entry, looked up): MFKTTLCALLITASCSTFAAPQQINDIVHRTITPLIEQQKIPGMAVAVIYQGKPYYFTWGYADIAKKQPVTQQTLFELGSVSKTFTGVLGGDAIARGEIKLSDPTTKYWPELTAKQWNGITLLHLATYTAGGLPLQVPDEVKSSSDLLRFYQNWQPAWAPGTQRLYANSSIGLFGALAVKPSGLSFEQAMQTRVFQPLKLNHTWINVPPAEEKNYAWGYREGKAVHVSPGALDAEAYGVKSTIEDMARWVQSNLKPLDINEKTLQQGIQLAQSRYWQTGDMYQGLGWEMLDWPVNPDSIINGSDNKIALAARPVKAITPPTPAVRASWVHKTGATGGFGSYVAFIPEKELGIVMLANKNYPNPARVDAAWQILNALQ
#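 AmpC (5.3 nM in the dispensed reagent) in 20 mM phosphate pH 7.0 with 0.01% (detergent screen) or 0.0001% Triton X-100 was preincubated with compounds for 15 min at room temperature. Nitrocefin was then added from an 800 uM solution, and hydrolysis was followed at 480 nm.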
# FMDV inh: High Throughput Screening for Foot and Mouth Disease Virus Antivirals; FMDV antiviral cell-based qHTS; 410,000 tested, 1.2% active; AID 1159524, 2015; Potency, µM (top dose mostly 57.9 µM), usual class: inhibitors; calls by dose curve; tested in HEK293T cells; also: read-out not given here; nearly all actives have a fitted effect of over 45% in size
# AmpC inh no detg: qHTS Inhibitors of AmpC Beta-Lactamase (assay without detergent) | AmpC nitrocefin hydrolysis, absorbance 480 nm, 0.0001% Triton | Potency, µM (top dose mostly 57.1 µM), hits mostly inhibitors | 330,000 tested, 0.52% active; also: nearly all actives have a fitted effect of over 20% in size
#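 20 mM phosphate pH 7.0 + 0.01% (detergent screen) or 0.0001% Triton X-100; 5.3 nM AmpC reagent; cpd preinc 15 min RT; nitrocefin (800 uM stock) to start; A480 q20 s × 4 min; Activity was normalised to no-enzyme and no-compound control wells.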
# HCMV antiviral: qHTS Assay for inhibitors of the human cytomegalovirus (HCMV). 410,000 tested, 4.5% active. activity change, negative = inhibition, % at 57.5 µM. HFF cells, HCMV-luciferase reporter, 72 h; hits give low values. AID 1259415, 2018; in the data active = activity change below about -60%; inconclusive = no clear call, values can overlap the other calls; inactive = above about -39%
#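 HFF cells seeded 16 h at 37C, treated with compounds, infected with luciferase-reporter HCMV at MOI 1 PFU/cell; luciferase read at 72 h post infection, normalized to buffer-only and Salinomycin controls.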
# HCV inhibitor: qHTS Assay for Inhibitors of Hepatitis C Virus (HCV); Huh7.5.1 HCVcc-Cre infection, luciferase reporter, 44 h; Potency, µM (series often up to 41.8 µM), hits mostly inhibitors; 340,000 tested, 3.4% active; AID 651820, 2012
#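 Cells (1,000/well) were plated 4 h before compound, then infected with HCVcc-Cre virus (~0.5 moi). After 44 h further culture, infection was read as luciferase luminescence following a 15 min substrate incubation at room temperature.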
# Numbers stand for hits; - = inactive; ? = inconclusive; . = no result given. Compounds with a hit are over-represented: about 7.3% of the library has one in this group of screens. Unless noted, calls follow the shape of the dose curve; as a rule, active = well fitted curve in the direction sought with a large enough effect; inconclusive = small, poorly fitted or top-dose-only effect, or another doubt; inactive = no such curve, though single readings can be large; an effect the other way counts as inactive or inconclusive.
SMILES,AmpC inh detg,FMDV inh,AmpC inh no detg,HCMV antiviral,HCV inhibitor
C=CCN(CC=C)C(=O)CCc1nnc(CCc2c[nH]c3ccccc23)o1,-,-,-,-,-
CCCc1nc2ccc(Cl)cn2c1Cc1ccccc1OC,.,-,.,-,.
O=C1Nc2ccccc2Oc2cc(Oc3ccccc3)ccc21,-,-,10µM,-,.
Cc1cc(S(=O)(=O)NCC2CCCO2)c(C)cc1Br (stereo not drawn),-,-,-,-,-
COc1ccc(-n2c(C)c([N+](=O)[O-])c3ccc(O)c(CN4CCCCC4)c32)cc1,?,?,-,-73,-
c1cncc(OC2CCN(Cc3ccc4c(c3)CN(Cc3ccc5c(c3)CCO5)CCO4)CC2)c1,.,-,.,.,.
CCCC(Oc1ccc(Br)cc1)c1nc2c3cc(OC)c(OC)cc3nc(=S)n2[nH]1 (stereo not drawn),-,-,-,-86.3,?
Cc1cc(NC(=O)C2(C)CCN2C(C)C)c2ccccc2n1 (stereo not drawn),.,-,.,-,.
C/C(=N\NC(=O)CCc1ccccc1)C1C(=O)c2ccccc2C1=O,-,-,-,-87.2,-
COc1ccc(C(=O)Nc2ccccc2-c2nnn(CC(N)=O)n2)cc1,.,?,.,-,-
COCCNC(=O)c1cc2cc3ccc(OC)cc3nc2o1,-,-,-,-,-
CCN1C(=O)[C@H]2[C@@H](c3ccc(-c4ccc(Cl)c(Cl)c4)c(OC)c3)N[C@@](Cc3ccccc3)(C(=O)OC)[C@H]2C1=O,-,-,-,-,-
Cc1ccc2c(c1)-c1cc(C)nn1C(c1sccc1C)N2 (stereo not drawn),?,-,-,?,3.98µM
CCc1ccc(OC(=O)Cc2ccc(OC)c(S(=O)(=O)N3CCOCC3)c2)cc1,-,-,-,-98,-
CC(=O)Nc1ccc(N2N=C(C)C(N=Nc3ccccc3)C2=O)cc1 (stereo not drawn),-,-,-,-101,-
CCN(CC)CCCNC(=O)c1cc2nc3c(c(C(F)(F)F)n2n1)CCc1ccccc1-3,-,-,-,?,1.6µM
COc1ccc(Oc2ncnc3c2oc2ccccc23)cc1,-,-,.,-,.
O=C(COc1ccc2ccccc2c1Br)Nc1ccncc1,-,-,-,-60,?
N#Cc1c(NCCCO)nc(-c2ccco2)c2c1CCCC2,-,-,-,-,10µM
Cc1ccc(NS(=O)(=O)c2ccccc2)c2c1CC(C)(C)O2,-,-,-,-,10µM
CCOc1cc(/C=C2\CN(CC)C/C(=C\c3ccc(O)c(OCC)c3)C2=O)ccc1O,?,10µM,-,-101,4.5µM
O=C(CSc1nnnn1-c1ccc(O)cc1)Nc1cccc(S(=O)(=O)N2CCCC2)c1,-,-,-,-73,?
O=C(COc1ccc(F)cc1)Nc1ccc2nc(SCC(=O)N3CCc4ccccc43)sc2c1,-,?,.,-,.
Cc1ccc(-c2nc3scc(CCNS(=O)(=O)c4ccc(C)c(C)c4)n3n2)cc1,-,-,.,-,.
O=C1C[C@H](S(=O)(=O)c2ccccc2)[C@@H](/C=C/c2ccccc2)N1Cc1ccccc1,.,.,.,-,.
SMILES,AmpC inh detg,FMDV inh,AmpC inh no detg,HCMV antiviral,HCV inhibitor
CC[n+]1c(C)sc2c(C)cc(C)cc21,-,-,-,-,-
CCOC(=O)c1cc(C)sc1NC(=O)CSc1nccn1C,-,-,-,?,13µM
COc1cc(/C=C(/C#N)c2ccccc2)ccc1Oc1ccc([N+](=O)[O-])cn1,-,?,-,-,?
CCN(CC)C(=O)Cn1c(=O)n(-c2ccccc2)c(=O)c2sccc21,-,-,-,-,-
Cc1cccc(C2CC(c3ccc(Cl)cc3)Nc3nc(N)nn32)c1 (stereo not drawn),?,-,3.55µM,-,-
CCOc1ccc(CCNC(c2nnc(-c3ccccc3)o2)c2ccccc2Cl)cc1OCC (stereo not drawn),-,-,.,-,.
